The source of these data is PubChem BioAssay (Tox21).

Structures are written as SMILES. Values without a mark were called inactive. Calls of active or inactive are those of the source. Calls follow the shape of the full dose curve.
% is scaled to controls: 0 for no effect and ±100 for the full control effect.

Sequence of Gonadotropin-releasing hormone receptor (Homo sapiens) (P30968 whole entry, looked up): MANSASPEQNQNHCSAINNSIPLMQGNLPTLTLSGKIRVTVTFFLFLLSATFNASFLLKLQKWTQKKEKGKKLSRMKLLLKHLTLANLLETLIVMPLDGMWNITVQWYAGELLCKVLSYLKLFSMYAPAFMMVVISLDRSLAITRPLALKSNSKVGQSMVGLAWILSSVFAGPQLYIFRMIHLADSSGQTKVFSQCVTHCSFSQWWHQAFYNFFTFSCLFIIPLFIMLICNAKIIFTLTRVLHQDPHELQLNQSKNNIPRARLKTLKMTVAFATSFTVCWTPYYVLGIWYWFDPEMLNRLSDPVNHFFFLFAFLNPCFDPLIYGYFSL

The test has as its target Gonadotropin-releasing hormone receptor (Homo sapiens) (UniProt P30968). The test can be described thus: Human gonadotropin-releasing hormone receptor (GnRHR) small molecule agonists, calcium flux assay in GnRHR-HEK293 cells (AID 1920063). Also: nearly all actives have a fitted effect of over 35% in size. The conditions noted are these: calcium flux fluorescence, agonist mode; series mostly up to 57.6 µM; activity change: at the top concentration. From the text:
National Center for Advancing Translational Sciences [NCATS]
Division of Preclinical Innovation [DPI]
U.S. Environmental Protection Agency [EPA]
National Institutes of Environmental Health Sciences [NIEHS]
National Toxicology Program [NTP]
U.S. Food and Drug Administration [FDA]
Gonadotropin-releasing hormone receptor (GnRHR) is a G-protein-coupled receptor (GPCR) and acts (through phospholipase C) to increase intracellular inositol trisphosphate and then release intracellular calcium stores. Cell-based GnRHR-Hek293 calcium influx assay is using HEK293 cells that have been genetically engineered to express the human GnRHR, which activity can be measured by calcium signaling. A compound/drug can activate (agonist) GnRHR that can be monitored by levels of intracellular calcium.
GnRHR-HEK293 cells developed by Codex Corp contain human GnRHR reporter gene, which was stably integrated into HEK 293 cells. The compound activation can be detected by fluorescence intensity via calcium flux assay. This cell line has been used to screen the Tox21 10K compound library to identify GnRHR agonists.
GnRHR-Hek293 cells were dispensed at 1500cells/4uL/well in 1536-well black wall/clear bottom plates using a multidrop dispenser. After the assay plates were incubated at a 37 C/5% CO2 incubator for 18 hours, 4 uL of Calcium Dye Solution was added to each well. The plates were incubated at 37 C for 1 hour. For agonist mode, 23 nL of compounds dissolved in DMSO, positive controls or DMSO only was transferred to the assay plate by a pin tool station. The fluorescence intensity in the plates was measured using FDSS 7000EX kinetic plate reader with a filter set of Ex/Em=480/540 for 3 min at 1 sec intervals. Each test compound was measured at 15 concentrations and in triplicates.
A general note: Calcium flux is commonly read through the fluorescence of an indicator in the cells.
With `C=C(C)C(=O)OC(C)C`, the “activity change” value was -0.391%. In the case of `COc1cccc(Br)c1`, the “activity change” value was 1.22%. Turning to `Oc1c(Cl)ccc(Cl)c1Cl`, the Potency result is “inactive”. Regarding `CCCCCCS`, the “activity change” value was -0.164%.

In the case of `CC(C)[C@H]1CC[C@@H](C)CC1=O`, the “activity change” value was -0.906%. For `C=CCOC(=O)CCCCCC`, the “activity change” value is 0.0335%.

On to `CC(C)COC(=O)c1ccc(N)cc1`, for which the “activity change” value is -0.659% [at 26.4 µM, active compounds read high]. Turning to `CCN(CC)CC(=O)OCC(=O)[C@@]1(O)CC[C@H]2[C@@H]3CCC4=CC(=O)CC[C@]4(C)[C@H]3[C@@H](O)C[C@@]21C`, the “activity change” value is 1.24% [at 26.4 µM, active compounds read high]. Same read-out and setting: as for `Cc1ccc2c(c1)OCC(=O)CO2`, the figure is 0.686%; as for `O=C(OC(=O)c1ccccc1)c1ccccc1`, -0.481%. As to `FC(F)(F)/C(=N\OCC1OCCO1)c1ccc(Cl)cc1`, the “activity change” value was -0.0656%. In the case of `COC(=O)C1=C(C)NC(C)=C(C(=O)OCC(C)C)C1c1ccccc1[N+](=O)[O-]` (stereo not given), the Potency entry is “inactive”.

In the case of `Cc1ccc(-c2ccccc2C#N)cc1`, the “activity change” value was -1.6% [at 26.4 µM, active compounds read high]. In the case of `CC1CCC(C(C)(C)O)CC1` (stereo not given), the “activity change” value was 0.0995%. For the molecule `CCC1CCCCC1`, the “activity change” value is 2.48%. Still for that read-out and setting: as for `CC#N`, the figure is 0.703%; as for `COc1ccc(Cl)cc1C`, 1.03%.

For the molecule `Cc1cccc2cccnc12`, the “activity change” value was -3.14%.

Take `Clc1ccc2c(c1)C(N1CCNCC1)=Nc1ccccc1O2`: the Potency result is “inactive”.

Take `COC(=O)CC(C(C)=O)C(=O)OC` (stereo not given): the “activity change” value was 0.644%.

Take `CCCCCCCCCC(C)=O`: the “activity change” value is 0.453%. Turning to `C[C@]12CCC(=O)C=C1CC[C@@H]1[C@@H]2[C@@H](O)C[C@@]2(C)[C@H]1CC[C@]2(O)C(=O)CO`, the Potency result was “inactive”. As to `CC(=O)c1cc2ccccc2s1`, the “activity change” value is -1.45% [at 26.4 µM, active compounds read high].

As to `O=c1n(CCO)c(=O)n(CCO)c(=O)n1CCO`, the Potency entry is “inactive”. For the molecule `NC(=O)c1ncn([C@@H]2O[C@H](CO)[C@@H](O)[C@H]2O)c1O`, the “activity change” value was -0.264% [at 26.4 µM, active compounds read high]. On to `CC(=C(CCOC(=O)C(C)C)SSC(CCOC(=O)C(C)C)=C(C)N(C=O)Cc1cnc(C)nc1N)N(C=O)Cc1cnc(C)nc1N`, for which the “activity change” value is -0.675% [at 26.4 µM, active compounds read high]. With `O=C(O)[C@@H]1[C@H]2C[C@H]3c4[nH]c5ccccc5c4CCN3C[C@@H]2CC[C@@H]1O`, the “activity change” value is 2.69% [at 26.4 µM, active compounds read high]. On the same count and under the same terms, as for `C1CN(CCOCCN2CCOCC2)CCO1`, the figure is 0.623%; as for `CN1C(CCl)Nc2cc(Cl)c(S(N)(=O)=O)cc2S1(=O)=O` (stereo not given), -1.62% [at 26.4 µM, active compounds read high]. With `COc1ccc(C(=O)CC(=O)c2ccc(C(C)(C)C)cc2)cc1`, the Potency entry was “inactive”. `O=C(O)CCS`: the “activity change” value was 2.94%. Turning to `NC1CCCCC1N` (stereo not given), the Potency result is “inactive”. With `CC(C)=O`, the “activity change” value is -0.555%. Take `CCOC(=O)CCC(C)=O`: the “activity change” value is -0.528%.

`CCCCc1ccc2cccc(S(=O)(=O)O)c2c1`: the “activity change” value is -0.0763%. Turning to `Nc1c(Br)cc([N+](=O)[O-])cc1Br`, the “activity change” value is 0.478%. In the case of `C=CC(=O)OCC(CO)(COC(=O)C=C)COC(=O)C=C`, the Potency result was “inactive”. Still for that read-out and setting: next, `O=S1(=O)OC(c2ccc(O)cc2)(c2ccc(O)cc2)c2ccccc21`: “inactive”. `CC(=O)C(C)O` (stereo not given): the “activity change” value was -0.527%. For `CC(C)COC(=O)c1ccccc1O`, the “activity change” value was 0.0996%.
